Each structure is given as a SMILES string. The panel holds about 83,000 compounds, 20% with a hit somewhere; the sample as a whole holds those more often.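 Interpretation: 100, growth as untreated; towards 0, rising growth inhibition; 0, no net growth; 0 to -100, cell death. Compounds scoring below 10 were considered active.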 A number with no mark means an inactive call. Calls of active or inactive are those of the source.

In the assay the test system is MDA-MB-435 melanoma. The experiment in a line: NCI-60 one-dose screen, 48 h (100 = growth as untreated, 0 = no growth, -100 = all killed). The settings on record: 10 µM unless noted. As for the experimental part: Growth inhibition of the MDA-MB-435 human Melanoma tumor cell line is measured as a screen for anti-cancer activity. Cells are grown in 96 well plates and exposed to the test compound for 48 hours. Compounds are tested at a single concentration, which is 10^-5 M for most compounds. The reported endpoint is percent growth (GI% or GIPRCNT), where numbers from 0 - 100% represent growth inhibition, and numbers from -100% - 0 represent cell death. For example, a value of 40 represents 60% growth inhibition. A value of 0 means no net growth occurred over the course of the experiment. A value of -40 indicates 40% of cells at the beginning of the experiment died by the end of the experiment. A value of -100 means all cells are dead at the end of the experiment.
NCI-60 Human Tumor Cell Lines Screen was performed using the standard one-dose NCI protocol, which is described in more detail at https://dtp.cancer.gov/discovery_development/nci-60/default.htm.
Compounds with GIPRCNT values below 10 were considered active. Activity score was based on GIPRCNT using the following formula: […]
Score is 0 for GIPRCNT values of 100 or above, 50 for GIPRCNT values of 0, and 100 for GIPRCNT values of -100.
With `CCN(CC)CC(O)c1cc(-c2ccc(Cl)cc2)nc2c(C)c(Cl)ccc12` (stereo not given), the growth is -90% (active). As for `O=C(CN1CCN(c2cc3c(cc2F)c(=O)c(C(=O)O)cn3C2CC2)CC1)Nc1nc(-c2ccc(Cl)cc2)cs1`, the figure is 25.2%; as for `CCCCCCCCCCCCCCCCCCNC(=O)[C@H]1CSC(c2ccc(F)c(OC)c2)N1` (stereo not given in full), -92.7% (active); as for `CCCCOc1ccc(NC(=O)n2nc(NC(C)=O)c3cc(NC(C)=O)ccc32)cc1`, 92.3%.

Consider `Cc1cc(-c2nc3ccccc3s2)ccc1NC(=O)COc1ccc(Cl)cc1`, for which the growth was 113%.

On to `CC/C=C\C[C@H](O)C/C=C1/C(=O)C=C[C@@H]1C/C=C\CCCC(=O)NC`, for which the growth is 15.2%. As to `O=C1c2cc3c(cc2-c2c1c1cc(F)c(F)cc1c(=O)n2C[C@H](O)CO)OCO3`, the growth is -11% (active).

Consider `CCCCCCNC(=O)Oc1ccc(/C(=C(\C)c2ccccc2)c2ccc(OCCN(CC)CC)cc2)cc1`, for which the growth is 45.6%. As for `O=C1C[C@H](N2C(=O)c3ccccc3S2(=O)=O)C2CO[C@@H]1O2`, the figure is 95.7%; as for `Nc1nc(-c2ccc(F)cc2)cc(-c2cnn(-c3ccccc3)n2)n1`, 106%. As for `Cc1ccc(N)cc1F`, the figure is 100%; as for `O=C1C[C@H](Sc2nc(-c3ccc(F)cc3)cc(C(F)(F)F)n2)[C@H]2CO[C@@H]1O2`, 102%. As for `COc1ccc(-c2cc(NC(=O)Nc3ccc(O)cc3)no2)cc1`, the figure is 67.6%; as for `COc1c(C2CC(=O)Nc3c2cnn3Cc2ccco2)cc2c(c1OC)OCO2` (stereo not given), -58.4% (active); as for `COc1cc(C2CC(=O)Nc3c2c(C)nn3-c2nc3ccccc3[nH]2)cc(OC)c1OC` (stereo not given), 103%. In the case of `COc1ccc2nc3cc(Cl)ccc3c(N3CCN(c4ccnc(N5CCN(C)CC5)n4)CC3)c2c1`, the growth was 66.5%. As for `N#Cc1c2c(nc3n[nH]c(N)c13)CCCC2`, the figure is 106%; as for `CC(=O)Oc1cc2cnc3c4cc(OC(C)=O)c(OC(C)=O)cc4ccc3c2cc1OC(C)=O`, 23.3%; as for `C/C(=C(/c1ccc(O)cc1)c1ccc(OCCN2CCCC2)cc1)c1ccccc1`, 39.9%. As for `COc1cccc(-c2nc3sccn3c2-c2ccnc(NCCCNS(=O)(=O)c3ccccc3)c2)c1`, the figure is 38.5%. As for `Cc1nc2sc(C(=O)Nc3cccc4c3OCCO4)c(N)c2cc1C(C)O` (stereo not given), the figure is -39.2% (active). For the compound `CS(=O)(=O)c1c(Nc2ccccc2)n[nH]c1N`, the growth is 107%. As for `O=C(Cn1cc(CN2C(=O)c3ccccc3S2(=O)=O)nn1)Nc1ccc([N+](=O)[O-])cc1Cl`, the figure is 103%.

In the case of `CCOC(=O)/C=C/C(=O)[C@H](CC(C)C)NC(=O)[C@H](Cc1ccccc1)NC(=O)OCc1ccccc1`, the growth was 75.8%. Take `CCOC(=O)c1c2c(n3ccc(NC(=O)CCN4CCOCC4)cc13)C(=O)c1ncccc1C2=O`: the growth is 19.4%. As for `CCC(C)[C@@H]1NC(=O)[C@@H]2CCCN2C(=O)[C@H](Cc2ccccc2)NC(=O)[C@@H]2CCCN2C(=O)[C@H](Cc2ccccc2)NC(=O)[C@@H]2CCCN2C(=O)[C@H](Cc2ccccc2)NC1=O` (stereo not given in full), the figure is 112%; as for `COc1ccc(/C=C/C(=O)c2c(O)c(C)c(O)c3c2OC2=CC(O)=C(C(C)=O)C(=O)[C@]23C)cc1`, -66.9% (active). As for `COC1=CC(=O)C(OC)=C(OC)C1=O`, the figure is 97.5%; as for `COCCCN=C(N)c1ccc(NC(=O)c2ccc(C(=O)Nc3ccc(C(N)=NCCCOC)cc3)cc2)cc1`, 88.4%. For `COc1cc(/C=N/N(C)C)ccc1O`, the growth is 106%. As for `O=C(COc1cccc(/C=C2/Oc3ccccc3C2=O)c1)Nc1nccs1`, the figure is 103%; as for `O=C(Cc1ccccc1)c1ccc(Cl)cc1`, 94.3%. As for `COc1cc(C(=O)/C=C/c2c(C)n([O-])c3ccc(C)cc3[n+]2=O)cc(OC)c1OC`, the figure is 60.1%; as for `CCC(c1ccccc1)C(CC)c1ccc(O)c(O)c1` (stereo not given), 95%. As for `CC(C)n1cc2c(N)ncnc2n1`, the figure is 98.6%. `COc1cc2c(=O)n(CC3CCCCC3)c3c4cc[nH]c4ncc3c2cc1OC`: the growth is 55.3%. As to `COc1cccc(/C=C\C(=O)c2ccccc2)c1`, the growth is 72.9%. With `Brc1cccc(-c2cc(-c3ccc4c(c3)OCCO4)[nH]n2)c1`, the growth was -40.2% [25 µM] (active). In the case of `CNc1cc2nc3cc(NC)c(C)cc3cc2cc1C`, the growth is 41.7%. As for `O=C(O)c1cccnc1Br`, the figure is 102%.

Source of the values: PubChem BioAssay (NCI).
